Sampled rows, rich in hits. Any-hit rate of the full collection: about 4%.
CF NFkB block: cystic fibrosis NF-kB activation inhibition; inhibition, % at 5 µM; KKLEB NF-kB-GFP reporter, PAF-induced, GFP fluorescence overnight; AID 588850; 360,000 compounds, 0.86% hits;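 active = at least 50% inhibition at 5 µM, scaled per plate between neutral and stimulator controls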;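 note: PAF is a Pseudomonas aeruginosa culture filtrate used as stimulus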
Peg3 prom inh: Peg3 promoter activity inhibition; 360,000 compounds, 1.7% hits; AID 588405; inhibition, % at 20 µM; HeLa PEG-Prom luciferase reporter, luminescence, overnight;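 active = inhibition of at least 50% at 20 µM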
HIF-2a inh: HIF-2a inhibition; 360,000 compounds, 0.72% hits; 786-0 RCC cells HIF-2a reporter, luciferase luminescence, overnight; AID 624352; inhibition, % at 18.8 µM;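 active = inhibition of the luminescence signal of 40% or more relative to plate controls, in a single-dose primary screen at 18.75 µM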
TROY NFkB inh: TROY signaling inhibition; Q293 LMP1-TROYcd NF-kB luciferase reporter, 4 h; inhibition, % at 10 µM; 360,000 compounds, 0.98% hits; AID 1347056;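 active = compounds whose plate-normalised and pattern-corrected inhibition of the luciferase reporter signal at the single screening dose is 50% or more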
TWEAK-Fn14 inh: TWEAK-Fn14 signaling inhibition; 360,000 compounds, 2% hits; inhibition, % at 10 µM; TWEAK-stimulated Fn14 reporter cells, luciferase luminescence, 8 h; in the data active = inhibition above about 50%
KKLEB tox: CF airway cell cytotoxicity counter-screen; KKLEB CF airway cells viability, ATPlite luminescence, overnight; active compounds read low; cells stimulated with P. aeruginosa culture filtrate; activity change (cytotoxicity), % at 5 µM; 360,000 compounds, 0.36% hits;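 active = corrected activity change at or below -50% at 5 µM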
Mdm2 MdmX conf: Mdm2/MdmX (human) interaction inhibition, confirmed. shares compounds with HIF-2a inh. SaOS-2 split-luciferase Mdm2/MdmX complementation, luminescence. inhibition, % at 8 µM. 740 compounds, 99% hits. AID 504601;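 active = mean inhibition of the luminescence signal across two replicates at or above 26 percent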
Target sequence (O15151 whole entry, looked up): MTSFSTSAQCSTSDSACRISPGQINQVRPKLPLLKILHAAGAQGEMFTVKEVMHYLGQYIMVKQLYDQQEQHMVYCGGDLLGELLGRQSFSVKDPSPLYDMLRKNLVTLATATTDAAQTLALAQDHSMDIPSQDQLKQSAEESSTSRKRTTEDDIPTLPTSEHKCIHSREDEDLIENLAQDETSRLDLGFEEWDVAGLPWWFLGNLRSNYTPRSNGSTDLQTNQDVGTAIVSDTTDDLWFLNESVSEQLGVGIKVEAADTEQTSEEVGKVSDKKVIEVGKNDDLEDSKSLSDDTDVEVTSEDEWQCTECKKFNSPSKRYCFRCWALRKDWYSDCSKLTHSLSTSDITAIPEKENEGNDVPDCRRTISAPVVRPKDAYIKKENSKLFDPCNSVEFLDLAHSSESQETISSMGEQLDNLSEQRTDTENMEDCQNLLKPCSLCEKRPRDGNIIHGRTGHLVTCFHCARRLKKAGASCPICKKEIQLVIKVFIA
Target sequence (Q00987 whole entry, looked up): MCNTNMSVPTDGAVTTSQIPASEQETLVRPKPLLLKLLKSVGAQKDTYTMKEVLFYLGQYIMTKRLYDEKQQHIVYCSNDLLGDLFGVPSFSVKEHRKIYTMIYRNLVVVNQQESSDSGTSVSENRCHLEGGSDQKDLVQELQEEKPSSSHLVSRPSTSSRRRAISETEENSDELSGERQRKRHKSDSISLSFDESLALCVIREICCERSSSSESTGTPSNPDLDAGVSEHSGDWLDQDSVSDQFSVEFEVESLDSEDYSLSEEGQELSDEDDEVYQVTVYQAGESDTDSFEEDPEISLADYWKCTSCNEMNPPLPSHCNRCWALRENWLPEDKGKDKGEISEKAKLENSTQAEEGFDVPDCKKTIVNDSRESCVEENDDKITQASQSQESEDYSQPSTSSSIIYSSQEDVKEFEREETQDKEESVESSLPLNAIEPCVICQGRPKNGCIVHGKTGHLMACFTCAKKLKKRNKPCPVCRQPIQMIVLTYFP
HIF-2a inh conf: HIF-2a inhibition, single concentration confirmation. shares compounds with HIF-2a inh. 786-0 RCC cells, HIF-2a luciferase reporter luminescence, overnight. inhibition, % at 18.8 µM. 1,800 compounds, 56% hits;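 active = mean inhibition across four replicates of at least 40 percent at the single tested concentration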
HIF-1a cs: counter-screen for HIF-2a inhibitors: HIF-1a inhibition in MiaPaCa-2 cells; shares compounds with HIF-2a inh; MiaPaCa-2 HIF-1a luciferase reporter, desferoxamine, overnight; inhibition, % at 18.8 µM; 1,800 compounds, 72% hits; AID 651589;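 active = mean inhibition of the reporter signal across four replicates at the single tested dose of 50% or more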
Each line names hits and unclear results; the compound was inactive in the other large screens (follow-up assays come after a bar, where shown).

CCOC(=O)c1c(C)[nH]c(C(=O)Nc2ccc(NC(C)=O)cc2)c1C	HIF-2a inh 88 | HIF-2a inh conf 96 | HIF-1a cs 84
COc1cc(C(=O)OCC(=O)N2CC(C)OC(C)C2)cc(OC)c1OC (configuration not stated)	none
N#Cc1c(N2CCCC(O)C2)nc(N)c2c(N)nc3c(c12)CC(=O)N3C12CC3CC(CC(C3)C1)C2 (configuration not stated)	CF NFkB block 58, TWEAK-Fn14 inh 76 | Mdm2 MdmX conf 91
COC(=O)c1c(-c2ccccc2)csc1NC(=O)c1c(-c2ccccc2)noc1C	none | Mdm2 MdmX conf 99
Cc1nc(N/C(N)=N/S(=O)(=O)c2ccccc2)nc2ccccc12	none
CC(CCN1CCN(CCO)CC1)c1ccccc1 (configuration not stated)	none
Cn1cc([N+](=O)[O-])c(C(=O)Nc2cc(Oc3ccccc3)cc([N+](=O)[O-])c2)n1	CF NFkB block 78, Peg3 prom inh 104, HIF-2a inh 95 | HIF-2a inh conf 63 | HIF-1a cs 108
COc1cccc(C(=O)C(C#N)=C(SC)SC)c1	CF NFkB block 66, Peg3 prom inh 102, HIF-2a inh 80, KKLEB tox -58 | HIF-2a inh conf 91 | HIF-1a cs inactive
O=C(Nc1ccc(NC(=O)c2cccs2)cc1)c1ccc2c(c1)OCCO2	HIF-2a inh 47 | HIF-2a inh conf 45 | HIF-1a cs inactive
CCCCn1c(NC(=S)Nc2ccccc2)nc2ccccc21	HIF-2a inh 42 | HIF-2a inh conf inactive | HIF-1a cs 50
Cc1c(C(=O)Nc2ccc(-c3nnc4n3CCCCC4)cc2)oc2c1ccc1ccccc12	HIF-2a inh 56 | HIF-2a inh conf inactive | HIF-1a cs 106
Cc1nc2cc(-c3cccc(F)c3)nn2c(C)c1CCC(=O)NC(C)c1ccc2c(c1)OCCO2 (configuration not stated)	HIF-2a inh 46 | HIF-2a inh conf 72 | HIF-1a cs inactive
CC(C)N1CCc2c(sc(NC(=O)c3ccc([N+](=O)[O-])o3)c2C(N)=O)C1	CF NFkB block 79, Peg3 prom inh 104, HIF-2a inh 90 | HIF-2a inh conf 79 | HIF-1a cs 103
Cc1[nH]c2ccccc2c1C(=O)CN1C(=O)NC2(CC(C)CC(C)(C)C2)C1=O (configuration not stated)	HIF-2a inh 45 | HIF-2a inh conf inactive | HIF-1a cs 62
COc1cc(OC)c2c(-c3cccc(-c4ccc(NC(C)=O)cc4)c3)cc(=O)oc2c1	none
COc1ccc(OCC(=O)NNC(=O)c2ccc3c(=O)n4c(nc3c2)CCC4)cc1	none
Cc1cc(O)c(C(C)C)cc1C1(c2cc(C(C)C)c(O)cc2C)OC(=O)c2ccccc21	Peg3 prom inh 111, HIF-2a inh 50, TROY NFkB inh 85, TWEAK-Fn14 inh 97 | HIF-2a inh conf 63 | HIF-1a cs 107
CCN(CC)CC(=O)Nc1ccc(-c2nc3cc(NC(=O)CN(CC)CC)ccc3o2)cc1	none
NC(=S)n1[nH]c(-c2ccc([N+](=O)[O-])cc2)c(N=Nc2ccccc2[N+](=O)[O-])c1=O	none
O=C(COc1ccc([N+](=O)[O-])cc1)NCC(c1cccs1)N1CCOCC1 (configuration not stated)	none
O=C(O)c1ccccc1NC(=O)C(c1ccccc1)c1ccccc1	none
C=C(CN(C)C)C(=O)c1ccc(OC2OC(COC(C)=O)C(OC(C)=O)C(OC(C)=O)C2OC(C)=O)cc1 (configuration not stated)	CF NFkB block 60, Peg3 prom inh 100, HIF-2a inh 89 | HIF-2a inh conf 96 | HIF-1a cs 105
CCCCCCCCO	none
COc1cccc(N2[C@@H](CC(C)=O)c3ccc(/C=C/C(C)=O)cc3S2(=O)=O)c1	Peg3 prom inh 100, HIF-2a inh 45 | HIF-2a inh conf inactive | HIF-1a cs inactive
Cc1cccc(Oc2sc(C(=O)c3ccccc3)c(N)c2C#N)c1	HIF-2a inh 43 | HIF-2a inh conf inactive | HIF-1a cs inactive
COc1ccc(NC(=O)C2Cc3c(-c4cccc(NC(C)=O)c4)ccnc3O2)cc1 (configuration not stated)	none

Screening data deposited in PubChem BioAssay by Sanford-Burnham Center for Chemical Genomics.
